Laboratory results as given in PubChem BioAssay (NCATS).
Several values for one entry are separate records, joined by “and”; a condition that tells them apart may be missing. Equal values may be shown once. Inconclusive results are not listed. Activity calls are given as the source filed them. Unless noted, calls come from the whole dose curve; as a rule, active = well fitted curve in the direction sought with a large enough effect; inconclusive = small, poorly fitted or top-dose-only effect, or another doubt; inactive = no such curve, though single readings can be large; an effect the other way counts as inactive or inconclusive.

Columns and labels:
SKOV3 = assay: Primary qHTS to identify gynecologic anti-cancer compounds using libraries of approved drugs and bioactive compounds (AID 1345084); details: Gynecologic cancer cell panel viability, ATPlite luminescence, 48 h; series mostly up to 57.5 µM; note: % is set by controls: 0 for no effect and ±100 for the full control effect; nearly all actives have a fitted effect of over 55% in size
Method in brief: (§1)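 ATP-based viability (ATPlite), 1,000 cells/well, 16 h pre-incubation, 48 h compound at 37 C, 5% CO2, 15 min RT before read.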

Tov-21-G = assay: as above; details: Gynecologic cancer cell panel viability, ATPlite luminescence, 48 h; series mostly up to 57.5 µM
Method in brief: as §1

Tov112D = assay: as above; details: Gynecologic cancer cell panel viability, ATPlite luminescence, 48 h; series mostly up to 57.5 µM
Method in brief: as §1

[1] = Drug repurposing screens with cells derived from glioblastoma tumor samples (AID 1345199); details: GBM patient neurospheres viability, ATP luminescence, 48 h; Potency: tumour line A unless noted; series mostly up to 45.9 µM; note: % is set by controls: 0 for no effect and ±100 for the full control effect; nearly all actives have a fitted effect of over 40% in size
Method in brief: (§2)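 Primary testing used CD133+ neurospheres from four GBM patients, seven concentrations, 48 h exposure and ATP-based viability; confirmation added three slower-growing patient lines.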

astro = assay: as above; details: viability, ATP luminescence, 48 h; series mostly up to 45.9 µM
Method in brief: as §2

[2] = target: Nuclear receptor subfamily 1 group I member 2 (Rattus norvegicus) (UniProt Q9R1A7); assay: qHTS assay for small molecule activators of the rat pregnane X receptor (rPXR) signaling pathway (AID 651751; call rule not given here; note: 0% is about no effect); details: rPXR reporter cells, luciferase (One-Glo), 24 h
Chain of Nuclear receptor subfamily 1 group I member 2 (Rattus norvegicus) (Q9R1A7 whole entry, looked up): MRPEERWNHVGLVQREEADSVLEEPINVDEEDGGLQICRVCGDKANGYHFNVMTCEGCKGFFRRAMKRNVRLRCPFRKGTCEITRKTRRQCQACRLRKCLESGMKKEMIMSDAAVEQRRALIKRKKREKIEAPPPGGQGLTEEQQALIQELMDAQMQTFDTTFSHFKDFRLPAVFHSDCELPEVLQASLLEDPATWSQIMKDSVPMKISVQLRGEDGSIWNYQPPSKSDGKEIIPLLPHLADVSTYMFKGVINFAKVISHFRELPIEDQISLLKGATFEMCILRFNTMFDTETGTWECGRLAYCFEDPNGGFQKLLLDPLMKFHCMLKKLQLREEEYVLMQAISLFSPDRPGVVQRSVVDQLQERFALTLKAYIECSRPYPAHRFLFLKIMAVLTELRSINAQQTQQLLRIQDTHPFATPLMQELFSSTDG

[3] = qHTS assay for small molecule activators of the human pregnane X receptor (PXR) signaling pathway (AID 720659; call rule not given here; note: 0% is about no effect)

O=C(O)COc1nc(Cl)c(Cl)cc1Cl
inactive: Potency (SKOV3) | Potency (Tov-21-G) | Potency (Tov112D) | Potency [1] | Potency (astro) | max response [2] -1.37%

Cc1ccc(Cl)c(O)c1
inactive: Potency (SKOV3) | Potency (Tov-21-G) | Potency (Tov112D) | Potency [1] | Potency (astro)

O=C(NCC1CCOCC1)c1cnc(Nc2ccc(Cl)cc2Cl)nc1C(F)(F)F
inactive: Potency (SKOV3) | Potency (Tov-21-G) | Potency (Tov112D)

CCN(CC)C(=O)c1ccc(C2=CC3(CCNCC3)Oc3cccc(O)c32)cc1
inactive: Potency (SKOV3) | Potency (Tov-21-G) | Potency (Tov112D)

Cc1ccccc1-n1c(Cn2ncc3c(N)ncnc32)nc2cccc(C)c2c1=O
inactive: Potency (SKOV3) | Potency (Tov-21-G) | Potency (Tov112D)

O=C(O)COc1ccccc1
inactive: Potency (SKOV3) | Potency (Tov-21-G) | Potency (Tov112D) | Potency [1] | Potency (astro) | max response [2] -3.8% | outcome [3]

O=C(Oc1ccc([N+](=O)[O-])cc1)N1CCC(C(O)(c2ccc3c(c2)OCO3)c2ccc3c(c2)OCO3)CC1
inactive: Potency (SKOV3) | Potency (Tov-21-G) | Potency (Tov112D)

O=C(O)CNC(=O)c1c(O)c2ccccc2n(Cc2ccccc2)c1=O
inactive: Potency (SKOV3) | Potency (Tov-21-G) | Potency (Tov112D)

O=S(=O)(O)C(F)(F)C(F)(F)C(F)(F)C(F)(F)F
inactive: Potency (SKOV3) | Potency (Tov-21-G) | Potency (Tov112D) | Potency [1] | Potency (astro) | max response [2] -0.463% and -1.11%

CC(Cc1ccc(O)cc1)NCC(O)c1cc(O)cc(O)c1 (centres undefined)
inactive: Potency (SKOV3) | Potency (Tov-21-G) | Potency (Tov112D) | Potency [1] | Potency (astro)

CC(O)CN1CCN(CC(=O)[O-])CCN(CC(=O)[O-])CCN(CC(=O)[O-])CC1.[Gd+3] (centres undefined)
inactive: Potency (SKOV3) | Potency (Tov-21-G) | Potency (Tov112D) | Potency [1] | Potency (astro)

CC[N+]1(CCOC(=O)C(O)(c2ccccc2)c2ccccc2)CCCCC1
inactive: Potency (SKOV3) | Potency (Tov-21-G) | Potency (Tov112D) | Potency [1] | Potency (astro)
